Assay results taken from paper PMC5540273 (PLoS ONE, 2017).

What was measured:
Details in all cases: concentration: 1 μM,replicates: in singlicate; n = 1
[1] = test system: PRKD3
[2] = test system: PRKG1
[3] = test system: PRKG2
[4] = test system: T1, PRKR
T1 construct: gene EIF2AK2

[5] = test system: PRKX
[6] = test system: PRP4
[7] = test system: T2, PYK2
T2 construct: gene PTK2B

[8] = test system: QSK
[9] = test system: RAF1
[10] = test system: RET
[11] = test system: RIOK1
[12] = test system: RIOK2
[13] = test system: RIOK3
[14] = test system: RIPK1
[15] = test system: RIPK2
[16] = test system: RIPK4
[17] = test system: RIPK5
[18] = test system: ROCK1
[19] = test system: ROCK2
[20] = test system: ROS1
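Further: KINOMEscan kinase panel screen.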

| Structure (SMILES) | %Inh [1] | %Inh [2] | %Inh [3] | %Inh [4] | %Inh [5] | %Inh [6] | %Inh [7] | %Inh [8] | %Inh [9] | %Inh [10] | %Inh [11] | %Inh [12] | %Inh [13] | %Inh [14] | %Inh [15] | %Inh [16] | %Inh [17] | %Inh [18] | %Inh [19] | %Inh [20] |
| --- | --- | --- | --- | --- | --- | --- | --- | --- | --- | --- | --- | --- | --- | --- | --- | --- | --- | --- | --- | --- |
| C=CC(=O)Nc1cc2c(Nc3ccc(F)c(Cl)c3)ncnc2cc1OCCCN1CCOCC1 [GW781483] | 0% | 0% | 31% | 0% | 0% | 0% | 1% | 1% | 0% | 38% | 54% | 10% | 46% | 8% | 53% | 26% | 4% | 42% | 0% | 4% |
| Cc1n[nH]c2ccc(-c3cc(OC[C@@H](N)Cc4ccccc4)cnc3-c3ccoc3)cc12.O=C(O)C(F)(F)F.O=C(O)C(F)(F)F [GSK507358] | 100% | 0% | 0% | 4% | 84% | 27% | 40% | 5% | 0% | 8% | 93% | 0% | 72% | 0% | 0% | 0% | 0% | 31% | 33% | 0% |
| CNC(=O)c1ccccc1Sc1ccc2c(/C=C/c3ccccn3)n[nH]c2c1 | 0% | 0% | 0% | 0% | 9% | 0% | 20% | 0% | 3% |  | 2% | 0% | 0% | 12% | 22% | 0% | 11% | 5% | 17% | 45% |
| Cl.Cl.NC[C@H](CC1CCCCC1)NC(=O)c1cc(Br)c(-c2ccnc3[nH]ccc23)s1 [GSK1581427] | 82% | 99.3% | 98.5% | 0% | 96.2% | 78% | 20% | 5% | 2% | 25% | 100% | 66% | 80% | 0% | 0% | 20% | 5% | 100% | 99.1% | 17% |
| NC(=O)c1cc(-c2ccccc2)cc2c(C3CCNCC3)c[nH]c12 [GSK301362] | 29% | 5% | 0% | 0% | 36% | 2% | 37% | 13% | 3% | 7% | 79% | 20% | 64% | 0% | 7% | 19% | 0% | 40% | 19% | 23% |
| CC(C)N1C(=O)Cc2cc(Nc3ncc(C(F)(F)F)c(NCc4cccc(S(C)(=O)=O)c4)n3)ccc21 | 0% | 0% | 8% | 0% | 0% | 25% | 22% | 0% | 0% | 86% | 46% | 21% | 88% | 0% | 4% | 42% | 43% | 3% | 0% | 59% |
| CN(C)CCOc1ccc(-c2cc(-c3c[nH]nc3-c3ccccn3)ccn2)cc1 [GW835314] | 91.5% | 0% | 12% | 0% | 0% | 0% | 0% | 9% | 28% | 36% | 0% | 2% | 8% | 0% | 78% | 16% | 14% | 9% | 18% | 21% |
| Cc1cc2cn[nH]c2cc1-c1cccc2c(N)c(C(N)=O)nnc12 | 84% | 0% | 23% | 2% | 20% | 6% | 27% | 15% | 0% | 19% | 100% | 77% | 73% | 0% | 4% | 84% | 74% | 70% | 68% | 80% |
| Cc1occc1-c1nc(N)c(OC[C@@H](N)Cc2c[nH]c3ccccc23)cc1-c1cc2c(C)n[nH]c2cn1 [GSK1660450] | 100% | 78% | 96.2% | 0% | 79% | 0% | 0% | 90.4% | 0% | 23% | 87% | 16% | 59% | 0% | 10% | 4% | 0% | 93.7% | 82% | 4% |
| Cl.Cl.NC[C@H](Cc1ccc(C(F)(F)F)cc1)NC(=O)c1cc(Br)c(-c2ccnc3[nH]ccc23)s1 [GSK1487252] | 81% | 98.1% | 98.7% | 0% | 96% | 22% | 13% | 14% | 10% | 74% | 35% | 0% | 12% | 0% | 0% | 19% | 0% | 98.2% | 99.5% | 44% |
| O=C(NCCNc1ccnc(NCc2ccc(F)cc2)n1)c1cc2ccccc2s1 [GSK1379944] | 100% | 22% | 0% | 0% | 19% | 18% | 14% | 7% | 11% | 79% | 28% | 0% | 17% | 0% | 73% | 5% | 0% | 0% | 0% | 7% |
| Cl.Oc1cc(-c2nc(-c3ccccc3)[nH]c2-c2ccncc2)ccc1Cl [SB-386023] | 0% | 15% | 0% | 0% | 0% | 0% | 6% | 33% | 97.9% | 66% | 0% | 5% | 0% | 0% | 78% | 17% | 21% | 1% | 6% | 19% |
| Cc1ccc2c(-c3ccncc3)c(-c3ccc(F)cc3)nn2c1.Cl [GW461484] | 50% | 30% | 18% | 0% | 0% | 0% | 0% | 1% | 19% | 14% | 0% | 0% | 19% | 0% | 55% | 0% | 0% | 14% | 5% | 0% |
| O=C(NCCCN1CCOC1=O)c1cnc(NCc2cc(Cl)ccc2Cl)nc1NC1CCCC1 | 0% | 13% | 21% | 4% | 0% | 1% | 0% | 0% | 7% | 22% | 0% | 0% | 6% | 1% | 0% | 11% | 0% | 0% | 0% | 18% |
| COc1ccc(C[C@@H](CN)NC(=O)c2cc(Br)c(-c3ccnc4[nH]ccc34)s2)cc1.Cl.Cl [GSK1389063] | 94.4% | 98.7% | 98.9% | 1% | 94.2% | 18% | 47% | 0% | 5% | 98.4% | 89% | 49% | 80% | 0% | 4% | 36% | 28% | 100% | 95.2% | 59% |
| CCn1c(-c2nonc2N)nc2c(C#CC(C)(C)O)nc(OCCN)cc21.Cl.Cl [GSK902056] | 37% | 39% | 97% | 0% | 91.6% | 8% | 9% | 23% | 0% | 23% | 0% | 8% | 0% | 0% | 0% | 0% | 4% | 18% | 0% | 2% |
| CC(C)Nc1cc(-c2ccc3c(N)n[nH]c3c2)nc(N)n1 [GSK2221681] | 0% | 0% | 42% | 0% | 79% | 7% | 0% | 0% | 0% | 0% | 94.1% | 19% | 66% | 0% | 0% | 66% | 0% | 7% | 41% | 5% |
| Cl.Cl.Nc1nc(-c2ccc3c(N)n[nH]c3c2)cc(N2CCCC(NC(=O)c3ccccc3)C2)n1 (stereo not drawn) [GSK2286775] | 0% | 0% | 38% | 5% | 83% | 36% | 15% | 0% | 9% | 0% | 96.5% | 9% | 99.3% | 4% | 8% | 39% | 5% | 2% | 30% | 0% |
| Cc1cc(C(=O)Nc2ccc(Oc3ccc4nc(NC(=O)C5CC5)cn4n3)cc2)nn1-c1ccccc1 | 0% | 8% | 6% | 18% | 0% | 0% |  | 0% | 75% | 81% | 17% | 0% | 41% | 0% | 24% | 0% | 0% | 0% | 0% | 0% |
| CCN(CC)CCCCNc1ncc2cc(-c3c(Cl)cccc3Cl)c(NC(=O)NC(C)(C)C)nc2n1 | 25% | 2% | 7% | 0% | 0% | 0% | 4% | 39% | 87% | 96.5% | 0% | 6% | 0% | 17% | 54% | 0% | 26% | 0% | 9% | 43% |
| CN(C)CC(O)COc1ccc(Nc2nccc(-c3cnn4nc(N5CCOCC5)ccc34)n2)cc1 (stereo not drawn) [GW767488] | 93.6% | 0% | 50% | 59% | 8% | 2% | 29% | 43% | 6% | 17% | 96.6% | 98.2% | 98.2% | 46% | 0% | 55% | 65% | 93.8% | 97.9% | 48% |
| C[C@@H](Oc1cc(-c2cnn(C3CCNCC3)c2)cnc1N)c1c(Cl)ccc(F)c1Cl | 63% | 0% | 3% | 26% | 35% | 0% | 80% | 0% | 0% |  | 39% | 0% | 50% | 6% | 32% | 34% | 80% | 5% | 20% |  |
| CCN(CC)CCOc1ccc(Nc2ncc3cc(-c4c(Cl)cccc4Cl)c(=O)n(C)c3n2)cc1 [SB-601273] | 100% | 0% | 9% | 18% | 0% | 31% | 56% | 95.6% | 97% | 100% | 35% | 29% | 92.3% | 100% | 99.7% | 18% | 44% | 25% | 50% | 50% |
| Nc1nc(Nc2ccccc2)cc(-c2ccc3c(N)n[nH]c3c2)n1 [GSK2225749] | 0% | 12% | 45% | 3% | 57% | 60% | 0% | 0% | 0% | 6% | 98.5% | 54% | 76% | 0% | 0% | 44% | 0% |  | 45% | 0% |
| C[C@H]1Oc2cc(cnc2N)-c2c(nn(C)c2C#N)CN(C)C(=O)c2ccc(F)cc21 | 8% | 0% | 10% | 0% | 7% | 0% | 99.6% | 0% | 0% | 22% | 0% | 0% | 0% | 12% | 0% | 0% | 89% | 0% | 0% | 98.5% |
| Cc1ccc(-n2nc(C(C)(C)C)cc2NC(=O)Nc2ccc(OCCN3CCOCC3)c3ccccc23)cc1 [GW839464] | 16% | 0% | 3% | 8% | 0% | 15% |  | 1% | 26% | 54% | 54% | 0% | 8% | 29% | 0% | 0% | 0% | 0% | 0% | 0% |
| C[C@@H]1CCN(C(=O)CC#N)C[C@@H]1N(C)c1ncnc2[nH]ccc12 | 14% | 14% | 0% | 0% | 0% | 0% |  | 0% | 0% |  | 0% | 0% | 37% | 0% | 0% | 0% | 0% |  | 46% | 6% |
